# Test results as given in PubChem BioAssay AID2284167 (EPA ToxCast).
# Inconclusive results are not listed. Active and inactive are the calls of the source. Rule for the calls: active = hit-call score of the fitted dose curve at least 0.9, where 1 is the maximum; inconclusive = response in the unintended direction; inactive = score below 0.9.
# Molecular target: human Neurotensin Receptor NT1 Agonism, NTSR1 (gene 4923) (UniProt P30989)
# Test: ERF_FR_GPCR_hNTSR1: Eurofins (ERF) G Protein-Coupled Receptor (GPCR) Radioligand Binding LeadHunter Assay for human Neurotensin Receptor NT1 Agonism
# Protocol: ERF_FR_GPCR_hNTSR1 is a biochemical, single-readout assay that uses extracted gene-proteins in a cell-free assay. Measurements were taken 1 hour after chemical dosing in a 96-well plate. See NT1 Human Neurotensin GPCR Binding (Agonist Radioligand) Assay, Cerep.ERF_FR_GPCR_hNTSR1 is an assay component calculated from the ERF_FR_GPCR_hNTSR1 assay. It is designed to measure radioligand binding using a type of binding reporter as detected by scintillation counting with radiometry technology.Data from the assay component ERF_FR_GPCR_hNTSR1 was analyzed at the assay endpoint, ERF_FR_GPCR_hNTSR1, in the positive analysis fitting direction relative to DMSO as the negative control and baseline of activity. Using a type of binding reporter, gain-of-signal activity can be used to understand changes in binding as they relate to gene NTSR1. To generalize the intended target to other relatable targets, this assay endpoint is annotated to the gpcr intended target family, where the subfamily is neurotensin.
# Human cells are incubated for 60 minutes at 4 C with [125I]Tyr3-neurotensin ligand (0.05 nM) and neurotensin as control inhibitor. Test Sample Requirements: Minimum for 1) Screen: 60 ul of 10 mM stock -OR- 1 mg (pre-weighed) for 10 uM final testing. 2) Dose Response: 90 ul of 10 mM stock -OR- 1 mg (pre-weighed) for a top concentration at 10 uM.
# Sequence of human Neurotensin Receptor NT1 Agonism, NTSR1 (gene 4923) (P30989 whole entry, looked up): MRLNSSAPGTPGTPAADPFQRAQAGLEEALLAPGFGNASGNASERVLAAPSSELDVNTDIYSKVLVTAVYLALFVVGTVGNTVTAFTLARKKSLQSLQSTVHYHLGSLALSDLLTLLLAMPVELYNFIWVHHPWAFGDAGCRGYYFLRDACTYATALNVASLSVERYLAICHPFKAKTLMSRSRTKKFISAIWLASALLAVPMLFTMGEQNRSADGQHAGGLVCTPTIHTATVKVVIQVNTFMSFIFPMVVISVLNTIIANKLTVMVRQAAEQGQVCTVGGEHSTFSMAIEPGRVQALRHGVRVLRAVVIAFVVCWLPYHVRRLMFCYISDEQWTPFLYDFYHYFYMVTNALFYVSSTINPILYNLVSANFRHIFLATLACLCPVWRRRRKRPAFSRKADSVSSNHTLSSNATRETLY
row,SMILES,AC50
1,O=C(/C=C/c1ccc(O)cc1)CC(=O)/C=C/c1ccc(O)cc1,2990 nM (active)
